Screens: PubChem BioAssay, The Scripps Research Institute Molecular Screening Center
hcDAF12 agonist = activates DAF-12 receptor from parasite H. contortus; HEK293 hcDAF-12 lit1-tk-luc reporter, luminescence; 0% DMSO, 100% Δ7-dafachronic acid; activation, % at 6.8 µM; 370,000 tested, 1.4% active; AID 652067;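 active = activation above the mean of all tested compounds plus 3 SD, cut at about 5.5% in these data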;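 also: 100% = response to 3 µM Δ7-dafachronic acid high control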
hgDAF12 agonist = agonists of H. glycines DAF-12 nuclear receptor; activation, % at 6.8 µM; HEK293 GAL4-hgDAF12 UAS-luciferase reporter, agonist luminescence; normalized to butyrate control; 370,000 tested, 1.8% active;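 active = activation above a cutoff set at the mean of all screened compounds plus 3 SD, cut at about 10% in these data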;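 also: 0% = DMSO wells and 100% = sodium butyrate wells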
ssDAF12 agonist = S. stercoralis DAF-12 activation, primary screen | HEK293 ssDAF-12/GRIP1 lit1-tk-luc reporter, luminescence; % of 3 µM dafachronic acid response | activation, % at 6.8 µM | 370,000 tested, 1% active;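 active = activation above the mean over all tested compounds plus 3 SD, cut at about 0.9% in these data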;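 also: 0% = DMSO-only wells and 100% = 3 µM delta7-dafachronic acid wells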
DAX1 inh-1 = NR0B1 (DAX1) inhibition; HEK293 Gal4-DAX1 luciferase reporter, luminescence; inhibition, % at 6.75 µM; 340,000 tested, 0.99% active;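 active = inhibition above the mean over all tested compounds plus 3 SD, cut at about 4.2% in these data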;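 also: 0% = DAX1-transfected cells with DMSO and 100% = empty-vector control cells with DMSO; inhibition shows as a rise in luminescence from relieved DAX1 repression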
Target sequence (P51843 207-470 limits assumed): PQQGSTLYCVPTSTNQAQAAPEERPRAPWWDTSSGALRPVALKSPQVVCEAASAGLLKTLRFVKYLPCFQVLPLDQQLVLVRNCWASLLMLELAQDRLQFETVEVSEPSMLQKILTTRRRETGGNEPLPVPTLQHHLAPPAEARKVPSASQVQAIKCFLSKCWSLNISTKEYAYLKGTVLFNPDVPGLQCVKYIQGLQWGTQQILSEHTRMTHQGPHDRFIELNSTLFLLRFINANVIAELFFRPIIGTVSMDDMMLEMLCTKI
AHR activator = activates the human aryl hydrocarbon receptor; P35869; AHR-responsive luciferase reporter cells, luminescence; activation, % at 5 µM; 320,000 tested, 2.5% active; AID 2796; in the data active = activation above about 47%;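 also: 0% = vehicle wells and 100% = reference agonist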
DAX1 inh-2 = DAX1 (NR0B1) inhibition, primary screen. HEK293T StAR-luciferase reporter, SF-1/DAX-1 repression relief. inhibition, % at 6.8 µM. 370,000 tested, 1.1% active. AID 652010;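 active = inhibition above the mean over all tested compounds plus 3 SD, cut at about 3.6% in these data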;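 also: 0% = DAX-1 cells with DMSO and 100% = cells lacking DAX-1 with DMSO; higher inhibition means more luminescence from relief of DAX-1 repression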
* = called active by the depositor; . = no result shown. Only some compounds are listed: those with a hit (about 5.7% of all), similar ones and a draw of the others.

SMILES	hcDAF12 agonist	hgDAF12 agonist	ssDAF12 agonist	DAX1 inh-1	AHR activator	DAX1 inh-2
COc1ccc(/C=N/NC(=O)CSCC(=O)Nc2ccccc2)cc1OC	-2	0	-1	1	2	1
CCOc1ccc(C(=O)Nc2cc(NC(=O)c3ccc(OCC)c(Cl)c3)cc(C(=O)O)c2)cc1Cl	-2	-1	-1	-1	.	0
O=C(CSc1ccc(-c2ccc(Cl)cc2)nn1)NC1CCCC1	1	0	-1	1	12	1
O=C(CSc1nccc(-c2cccs2)n1)Nc1cccc(Cl)c1Cl	2	1	1.1*	1	23	0
COc1cc(NC(=O)c2cccc(Cl)c2)c(OC)cc1NC(=O)CN1CCCCC1	-1	-2	-2	-1	71*	0
CN(C)CCN(C(=O)c1ccc2ccccc2c1)c1nc2cc3c(cc2s1)OCCO3	1	8	0	1	6	3.7*
CCCCn1c(N)c(N(CCOC)C(=O)CCN2C(=O)C3CC=CCC3C2=O)c(=O)[nH]c1=O (configuration not stated)	0	3	-1	-1	.	-1
CC(=O)Nc1ccc(N2CCCCC2)cc1	-2	2	-1	0	1	1
CCOC(=O)C1CCCN(C(=O)c2ccc(C(F)(F)F)nc2C)CC1 (configuration not stated)	-2	0	-1	.	.	-1
CCc1cc(=O)oc2cc(OCc3ccc(C(=O)O)o3)ccc12	-1	0	-1	1	9	0
O=C1CN(S(=O)(=O)c2cc(C(=O)O)ccc2Cl)c2ccccc2N1	3	0	0	1	6	0
Cc1cc2c(C)ccc(C)c2nc1SCC(=O)c1cccs1	1	-2	-2	0	58*	0
COc1ccc(OCc2cccc(C(=O)O)c2)cc1	5.8*	5	0	-6	-7	1
CCCC(=O)Nc1cc(-c2nc3ncccc3o2)ccc1C	0	-2	-2	0	17	0
Cc1ccccc1Nc1nc(N)nc(COC(=O)c2cccn2C)n1	2	8	0	5.5*	8	3
COC(=O)C1=C(C)N(Cc2ccc(Br)cc2)C(=S)NC1c1ccccc1 (configuration not stated)	1	-3	-1	.	.	-2
O=C(COc1ccc([N+](=O)[O-])cc1)Nc1cccc2nsnc12	0	-3	-1	0	7	-1
COCCn1c(SCC(=O)N2CCCCC2)nc2c([nH]c3ccccc32)c1=O	4	0	1	0	30	0
COc1cccc(N2CCN(C(=O)Cn3c(=O)oc4ccccc43)CC2)c1	1	1	-2	4.3*	3	0
Cc1cc2n(n1)C(c1sccc1C)Nc1ccccc1-2 (configuration not stated)	0	2	-1	0	13	0
CC(=O)c1cccc(-c2ccnc3c2CC(C(=O)NCc2ccc(F)c(F)c2)O3)c1 (configuration not stated)	-1	-3	-1	.	.	-2
COc1ccc(CN(C)C(=O)C(CCSC)NS(=O)(=O)c2ccc3c(c2)OCCO3)c(OC)c1OC (configuration not stated)	-2	-3	-1	0	.	-1
COc1cc(-c2cnc3c(NC=O)cc(-c4ccc(N5CCN(C)CC5)cc4)cn23)cc(OC)c1OC	3	11*	0	.	.	3
CCOc1ccc2nc(Cl)c(C3CC(c4ccco4)=NN3S(=O)(=O)c3ccccc3)cc2c1 (configuration not stated)	-1	2	1.4*	-1	1	0
N#CC1=C(N2CCOCC2)/C(=C\c2ccccc2)CC1	1	0	-1	0	49*	-2
SMILES	hcDAF12 agonist	hgDAF12 agonist	ssDAF12 agonist	DAX1 inh-1	AHR activator	DAX1 inh-2
O=S1(=O)CCOCC(CO)N1Cc1cccc(Br)c1 (configuration not stated)	0	4	-2	.	.	-1
CC(C)(C)c1ccc(C(=O)/C(C#N)=C/c2cccs2)cc1	0	0	-2	4.6*	4	0
COCn1c(-c2ccc(OC)cc2)nc2ccccc21	2	4	0	1	55*	1
COc1ccc(Cl)cc1S(=O)(=O)N1CCC(C(=O)NCc2ccccn2)CC1	-1	0	-1	0	1	0
CCC(C)[C@H](NC(=O)N1CCCCCC1)C(=O)OC (some centres not stated)	2	1	-1	.	0	0
CCOC(=O)Nc1ccc2nc(N3CCCCCC3)sc2c1	1	11*	0	0	7	0
O=C1N=c2ccccc2=C1c1[nH]c(=S)[nH]c1O	3	0	-1	-2	61*	0
COCCCn1c(=NC(=O)c2ccncc2)c(C#N)cc2c(=O)n3cccc(C)c3nc21	0	-1	-1	1	59*	0
Cc1ccc(SC2=C(C(=O)O)CCCC2)cc1	-3	3	-2	0	3	0
COc1ccccc1CNC(=O)c1cccc(S(=O)(=O)N2CCCC2)c1	-1	-2	-1	-2	.	-1
Cc1cc(C)n(-c2nc3ccccc3c(=O)n2OCc2ccc(Cl)cc2)n1	1	1	-1	0	49*	1
O=C(NCCO)c1nc2ccccc2s1	4	1	1.0*	0	6	0
CC1CCCC(NCC(=O)Nc2ccc(C(N)=O)cc2)C1C (configuration not stated)	-1	6	1.7*	0	-3	1
O=C(CSC1CCc2ccccc21)NN=Cc1ccco1 (configuration not stated)	1	4	0	.	.	-1
Cc1cc(C)n2nc(N)c(N=Nc3ccccc3)c2n1	-1	6	-1	-1	60*	0
COCCn1c(C)nnc1SCC(=O)NNC(=O)c1ccc(Br)cc1	0	0	-1	3	.	0
O=C(CSc1nc2ccccc2c(=O)n1-c1ccc(Cl)cc1)N/N=C/C=C/c1ccccc1[N+](=O)[O-]	5.8*	4	-1	3	3	-1
Oc1ccccc1-c1nnc(SCCN2CCOCC2)n1Cc1ccccc1	6.9*	0	1.1*	0	16	0
Cn1c(NC(=O)c2cccnc2)nc2ccccc21	2	9	0	1	78*	0
Nc1nc2ncc(CNc3ccc(C(=O)N[C@@H](CCC(=O)O)C(=O)O)cc3)nc2c(=O)[nH]1	1	3	-2	5.2*	-1	1
